According to PubChem BioAssay (EPA / NIEHS):
Records with an inconclusive call do not appear. Calls of active or inactive are those of the source. The calls were made as follows: active = hit-call score of the fitted dose curve at least 0.9, where 1 is the maximum; inconclusive = response in the unintended direction; inactive = score below 0.9.

Assay: CCTE_Deisenroth_AIME_384WELL_CTox_Active: Cytotoxicity Assessment (CTOX) in CCTE's 384-well Estrogen Receptor Transactivation Assay with AIME metabolic competence (metabolism positive), Deisenroth Lab (AID 2284037);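 also: chemicals first conditioned 2 h by alginate-bound induced rat liver S9 before cells; activity means signal loss indicating cell death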
Method: CCTE_Deisenroth_AIME_384WELL (AIME metabolism assay) is a cell-based, single-readout assay that uses VM7Luc4E2, a human mammary gland/breast cell line, with measurements taken at 24 hour after chemical dosing in a 384-well plate.CCTE_Deisenroth_AIME_384WELL_CTox_Active is one of four assay components measured or calculated from the CCTE_Deisenroth_AIME_384WELL assay. It is designed to make measurements of a protease substrate, a type of viability indicator, as detected with substrate cleavage to a fluorescent probe in living cells.CCTE_Deisenroth_AIME_384WELL_CTox_Active is a component of the CCTE_Deisenroth_AIME_384WELL assay that measures the effect of retroftting the VM7Luc ERTA assay with the Alginate Immobolization of Metabolic Enzymes (AIME) metabolism method. AIME is optimized to impart phase I hepatic metabolism using phenobarbital/beta-naphthoflavone induced hepatic S9 from male Sprague Dawley rats. Parent chemicals are incubated for 2 hours in the AIME assay prior to transfer to the VM7Luc ERTA assay plate. […] This endpoint evaluates cytotoxicity in metabolism positive mode. Using a type of flourescent probe in VM7Luc cells, loss-of-signal activity can be used to understand loss of viability. This assay endpoint, CCTE_Deisenroth_AIME_384WELL_CTox_Active, was analyzed with bidirectional fitting in the ERTA assay.
The AIME procedure consists of a preparative "pre-stamping" step using a barium chloride/poly-L-lysine (PLL) solution followed by "stamping" the lid in alginate-hepatic S9 (metabolism positive) or alginate-water (metabolism negative) to form microspheres. Once stamping is completed, the AIME lids are placed in duplicate microplates (metabolism positive or negative) containing chemical solutions and incubated for two hours to facilitate metabolic reactions. The conditioned medium, containing parent chemical or metabolites, is then transferred to the cell-based VM7Luc Estrogen Receptor Transactivation Assay (ERTA) for 24 hours. A typical experimental design tests a 10-point concentration series (0.002 - 200 uM) for 8 compounds (96-well format) (Deisenroth 2020) or 32 compounds (384-well format) (Hopperstad 2022) in single technical replicate. AIME assay controls include trans-stilbene (bioactivated control) and ethylparaben (bioinactivated control). ERTA assay plate controls include 17-beta estradiol (positive control) and DMSO (solvent control). Experiments typically comprise a minimum of four experimental replicates (n=4).

SMILES	AC50	outcome
Oc1ccc(Cl)cc1Cc1cc(Cl)ccc1O	102 µM (active)	
CCCCCCCCCCOS(=O)(=O)O	19.8 µM (active)	
CCCCC/C=C\CCC=O	100 µM (active)	
CCCCCc1ccc(Cl)cc1		inactive
C=CC(=O)NC(C)(C)CS(=O)(=O)O		inactive
CO[Si](OC)(OC)c1ccccc1		inactive
OC1CCCC1		inactive
O=C(C=Cc1ccccc1)OCc1ccccc1		inactive
C=C1C2CCC(C2)C1(C)C (centres undefined)		inactive
CCCCCCCC[N+](C)(CCCCCCCC)CCCCCCCC	39.3 µM (active)	
CCOC(=O)CC		inactive
CC(=O)OC(C)C		inactive
O=C1CCCC1		inactive
CN(C)c1ccc(C(=N)c2ccc(N(C)C)cc2)cc1	100 µM (active)	
O=C1C(N(CO)C(=O)NCO)N(CO)C(=O)N1CO (centres undefined)		inactive
CCN(CCC#N)c1ccc(N=Nc2c(Cl)cc([N+](=O)[O-])cc2Cl)cc1		inactive
CC=C1CC2C=CC1C2 (centres undefined)		inactive
O=S1(=O)OC(c2ccc(O)cc2)(c2ccc(O)cc2)c2ccccc21		inactive
O=c1cc(-c2ccccc2)oc2ccccc12		inactive
